Assay results: PubChem BioAssay (NCI)
Compounds without any hit were thinned out: in the full panel of roughly 83,000, 20% have a hit.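 Treatment: one concentration, 48 hours, 96-well format. Scoring: percent growth, with anything below 10 considered active.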 A number with no mark means an inactive call. The source made the active and inactive calls.

Test system: HL-60(TB) leukemia
Assay: NCI-60 one-dose screen, 48 h (100 = growth as untreated, 0 = no growth, -100 = all killed)
Conditions: 10 µM unless noted

Row | Structure (SMILES) | growth
1 | COc1ccc(C(C)=O)cc1S(N)(=O)=O | 74.7%
2 | CC(=O)O[C@@H]1/C=C/C(=O)N[C@@H](C)CCC/C=C/[C@@H]2CCC[C@H]21 | 99.8%
3 | CN(C)c1ccc(/C=N/N=C(N)N)cc1 | 59.2%
4 | O=C1Nc2ccccc2/C1=C/C(=O)c1ccc(N2CCCC2)cc1 | -10.8% (active)
5 | O=C1Nc2ccccc2/C1=N/N=C/c1c[nH]c2ccccc12 | 86.2%
6 | COc1ccc(Cn2cc3c(c2-c2ccc(O)cc2)CCc2cnoc2-3)cc1 | 4.87% (active)
7 | O=C1NC(=O)C(=Cc2cc(-c3ccc(Cl)cc3)n(-c3ccccc3)n2)C(=O)N1 | 89.5%
8 | COP(=O)(OC)C(c1ccc(O)cc1)(c1ccc(O)cc1)c1ccc(O)cc1 | 93.4%
9 | COc1cc2nc(Nc3cccc(Cl)c3)nc(N)c2cc1OC | 87.1%
10 | O=C(Cn1c2ccccc2c2ccncc21)N/N=C/c1c[nH]c2ccccc12 | 74.5%
11 | Cc1nc(C)c(C)nc1C | 73.9%
12 | O=C1CSC(c2c(Cl)cccc2Cl)N1c1nc(Cl)cc(=O)[nH]1 (stereo not drawn) | 161%
13 | O=c1c2cccc(F)c2sc2c(NCCCNCCO)nc3ccccc3c12 | -6.55% (active)
14 | CN1CCN(CCCOc2ccc3nc(Nc4cc(Cl)cc(Cl)c4)ccc3c2)CC1 | -39.2% (active)
15 | CC1CC(C)/C(=N/NC(N)=O)C(C(O)CC2CCC(=O)NC2=O)C1 (stereo not drawn) | 40.1%
16 | COc1ccc(/C=N/C2=C(C#N)C(c3ccc(OC)cc3)c3ccc4ccccc4c3O2)cc1 (stereo not drawn) | 63.4%
17 | COc1ccc(-c2[nH][nH]c(=O)c2-c2nc3ccccc3s2)cc1 | 99.5%
18 | CCCCCOc1ccc(C(=O)/C(Br)=C/C(=O)O)cc1 | 69.3%
19 | O=[N+]([O-])c1cccc(N=Cc2ccccc2)c1 | 106%
20 | COc1cc(OC)c(C(=O)C(CN(C)C)CN(C)C)cc1OC | -63.5% (active)
21 | CCOC(=O)c1ccc(Nc2ccnc(SCC(=O)c3ccc(C#N)cc3)n2)cc1 | 75.6%
22 | Nc1n[nH]c2cccc(C#Cc3cccc(C(=O)Nc4cc(CN5CCOCC5)cc(C(F)(F)F)c4)c3)c12 | 16.6%

Row | Structure (SMILES) | growth
23 | CCCCCCCCN(CCO)CCCCCCCC | 100%
24 | O=S(=O)(Cc1ccccc1)c1ccccc1 | 96.5%
25 | C=C1C(=O)O[C@H]2[C@H]1CC/C(COC(=O)NCc1cc(OC)c(OC)c(OC)c1)=C\CC[C@@]1(C)O[C@@H]21 | 11.5%
26 | Nc1nc2c(s1)CCc1c-2c(Br)n(Cc2ccccc2)c1Br | 51.6%
27 | c1cc(OCCN2CCCCC2)ccc1CNc1ccc2nc(CCC3CCCCC3)[nH]c2c1 | -31.6% (active)
28 | CC(C)=C1CCC(C)C/C1=N\N=C(N)N (stereo not drawn) | 104%
29 | COC(=O)/C=C1/SC(=NCc2ccccc2)N(CCc2c[nH]c3ccccc23)C1=O | 79.8%
30 | COc1cc(CNc2oc(-c3ccccc3)c(-c3ccccc3)c2C#N)cc(CN2CCN(C)CC2)c1O | 75.7%
31 | CCCCCCCCN(CCCCCCCC)CC(O)c1cc(-c2ccccc2)nc2ccc(OC)cc12 (stereo not drawn) | -28.4% (active)
32 | CCCCCCCCCCCCCC[n+]1ccc2c(C)c3c(c(C)c2c1)c1cc(O)ccc1n3CC | -40.6% (active)
33 | NCC(O)C(O)C(O)C(O)CO (stereo not drawn) | 114%
34 | COc1ccc2c(c1OC)CO[C@@H]2[C@H]1c2c(cc3c(c2OC)OCO3)CCN1S(=O)(=O)c1cn(C)cn1 | -0.0238% (active)
35 | COc1cc(N)c2nccc(C)c2c1OC | 96.2%
36 | CC1CCC(C(C)C)C(NN)C1 (stereo not drawn) | 70.2%
37 | COc1ccc2cc(-c3nc4ccc(C)cn4c3NCc3ccco3)c(=O)[nH]c2c1 | 67.5%
38 | N#Cc1c(NC(=O)c2cccs2)[n+]([O-])c2ccc(Cl)cc2[n+]1[O-] | 122%
39 | Clc1nc2ccccc2cc1Cn1nnc(Cc2ccccc2)n1 | 87.9%
40 | Cc1nc2ccc(Cl)cn2c1-c1nnc(SCc2ccc([N+](=O)[O-])cc2)o1 | 109%
41 | CCCCCC/C=C1\CCC(CN2CCCC2)C1=O (stereo not drawn) | 62.2%
42 | Cc1ccccc1N1C(c2ccccc2)=NNC12C=CC(=O)C=C2Cl (stereo not drawn) | 82.4%
43 | CC(C)(C)c1ccc(OCCCCCCCN2CCNCC2)cc1 | -40.7% (active)
44 | CC(C)(C)OC(=O)NC(CSCc1ccccc1)C(=O)ON1C(=O)CCC1=O (stereo not drawn) | 70.9%

Row | Structure (SMILES) | growth
45 | O=[N+]([O-])c1cc([N+](=O)[O-])c(N2CCCC2)cc1NN=C(c1ccc(O)cc1)c1ccc(O)cc1 | 122%
46 | CCCCCCCCCCCCCCCC[N+]1(C)CCN(SN2CC[N+](C)(CCCCCCCCCCCCCCCC)CC2)CC1 | 0.773% (active)
47 | Cc1ccnc(NC(c2ccccc2)c2ccc3cccnc3c2O)c1 (stereo not drawn) | -2.23% (active)
48 | O=S(=O)(NCCCNc1cc(-c2cn(-c3ccccc3)nc2-c2cccc(O)c2)ccn1)c1cccc(F)c1 | 39.1%
49 | O=C(Nc1ccc(I)cc1)c1cccc([N+](=O)[O-])c1O | 9.44% (active)
50 | CN(C)c1ccc(/C=C(\C#N)c2cc3ccccc3n2C)cc1 | 2.69% (active)
51 | CS(=O)(=O)Nc1ccc(C(=O)NC(C(=O)NO)c2ccc(-c3cccc(F)c3)cc2)cc1 (stereo not drawn) | 103%
52 | NC(=O)c1ccc[n+](Cc2ccc(Cl)cc2Cl)c1 | 73.1%
53 | FC(F)(F)Oc1cccc(-c2cc(NCCCCCCNc3cc(-c4cccc(OC(F)(F)F)c4)nc4ccc(N5CCCC5)cc34)c3cc(N4CCCC4)ccc3n2)c1 | 21.7%
54 | CCCCCCCC(=O)Nc1nc2[nH]c(CN3CCN(Cc4cccc(I)c4)CC3)c(CN3CCN(Cc4cccc(I)c4)CC3)c2c(=O)[nH]1 | -49.3% (active)
55 | Nc1n[nH]c2cccc(C#Cc3cccc(NC(=O)c4cc(N5CCOCC5)cc(C(F)(F)F)c4)c3)c12 | 10.6%
56 | CCN(CC)c1ccc(Nc2ccc(CC(=O)c3ccccc3)cc2)cc1 | 97.9%
57 | O=C(O)c1occ(Cl)c1Cl | 75.3%
58 | Fc1ccc(-c2nn3c(-c4cc(C(F)(F)F)cc(C(F)(F)F)c4)nnc3s2)cc1 | 92.2%
59 | O=c1c2cc(Cl)ccc2oc2ccc(OCCCCCN3CCCCCC3)cc12 | 54.2%
60 | CC1c2ccccc2-c2ccccc2N1C (stereo not drawn) | 106%
61 | Cc1cc2c(cc1C)NC1=C(N2)OC(c2c3ccccc3cc3ccccc23)C1=O (stereo not drawn) | 2.98% (active)
62 | COc1cc(CN2CCO[C@H](COc3cccc(F)c3)C2)ccc1Cl | 26.3%
63 | CCn1c(C)nc2cc(C(N)=O)ccc21 | 79.7%
64 | N#C/C(=C\c1ccc(-c2ccc(Cl)cc2)o1)c1nc(-c2ccco2)cs1 | 92.3%
65 | COc1cc(Cn2cc(F)c(=O)[nH]c2=O)cc(OC)c1 | 104% [50 µM]
66 | CCCCNCC(O)c1cc(-c2ccc(C(F)(F)F)cc2)nc(-c2ccc(C(F)(F)F)cc2)c1 (stereo not drawn) | -49.2% (active)

Row | Structure (SMILES) | growth
67 | CCCCC1COc2cccc3c2N1C=C/C3=C\C(=O)n1ccc2ccccc21 (stereo not drawn) | 58%
68 | O=C(NNC(=O)N1c2ccccc2C=Cc2ccccc21)c1ccccc1 | 98.8%
69 | C=C(C)[C@@H]1CC[C@]2(C)[C@H](CC[C@@H]3[C@@H]([C@@](C)(O)CCC=C(C)C)CC[C@]32C)[C@@]1(C)CCC(=O)O | -24.1% [100 µM] (active)
70 | CCOC(=O)CSSCC(=O)OCC | 108%
71 | CCN1C(=O)N(CC)C2C1NN=c1s/c(=C\c3cnc(C)n3C)c(=O)n12 (stereo not drawn) | -33.3% (active)
72 | CCn1cc(C(=O)N/N=C/c2ccccc2)c(=O)c2cc(F)c(N3CCNC(C)C3)c(F)c21 (stereo not drawn) | 18.1%
73 | Nc1nn2cc(-c3ccc(Cl)s3)nc2c2ccccc12 | 54.7%
74 | COc1cc(-c2nc3sccn3c2-c2ccnc(NCCNS(=O)(=O)c3ccc(Cl)cc3)n2)ccc1F | 9.59% (active)
75 | CC(C)CCC[C@@H](C)[C@H]1CC[C@H]2[C@@H]3CC=C4c5sc(Nc6cc(C(F)(F)F)cc(C(F)(F)F)c6)nc5CC[C@]4(C)[C@H]3CC[C@]12C | 101%
76 | CCc1nc(N)nc(N)c1-c1ccc(Cl)cc1 | 51.3%
77 | COc1cc(-c2c3sc(=O)[nH]c3nc3c2c(=O)[nH]n3C(C)C)cc2c1OCO2 | 116%
78 | NC(=S)N/N=C/c1ccc(OC(=O)COc2ccc(Cl)cc2)cn1 | 19.3%
79 | CCc1ccccc1-n1c(-c2ccc(OC)cc2)cc(-c2ccc(OC)cc2)c(C#N)c1=O | 121%
80 | N#CC1=C(N)Oc2c(sc3c(Br)cccc23)C1c1ccccn1 (stereo not drawn) | 7.5% (active)
81 | COc1ccc(NC(=O)CCl)cc1 | 69.8%
82 | Cn1cc(-c2nonc2-c2cn(C)c3ccccc23)c2ccccc21 | -27% (active)
83 | N#C/C(=C\c1ccc(-c2cccc(Cl)c2)o1)C(=O)Nc1ncc(Cc2ccc(Cl)cc2)s1 | 83.9%
84 | O=C(CN1C(=O)S/C(=C\C(Cl)=C\c2ccccc2)C1=O)NCCCn1ccnc1 | -4.78% (active)
85 | COC(=O)CCCCCn1c2ccccc2c2c3c(c4c5ccccc5[nH]c4c21)C(=O)N(O)C3=O | 19.1%
86 | CCC(C)N(c1ccc(Cl)cc1)c1nc(-c2ccc(Br)cc2)cs1 (stereo not drawn) | 100%
87 | S=c1cnc2ccccc2[nH]1 | 86.4%
88 | C=C(C)[C@@H]1CC[C@]2(C(=O)NCCCN)CC[C@]3(C)[C@H](CC[C@@H]4[C@@]5(C)CC[C@H](O)C(C)(C)[C@@H]5CC[C@]43C)[C@@H]12 | 1.25% [100 µM] (active)
